Inconclusive results are not listed. Where a call stands in place of a potency, no number is given. Active and inactive are the calls of the source. The call rests on the fitted dose curve; in most records, active means well fitted activation curve with a large enough effect in the repeat runs; inconclusive means weak or mixed curves; inactive means flat fitted curve, though single readings scatter.
test: A CellTox Green Cytotoxicity Assay to monitor cytotoxicity in HEK293 cells - 32 hour (AID 1224881); settings: CellTox Green fluorescence; series mostly up to 76.8 µM; further: nearly all actives have a fitted effect of over 40% in size
From the text: National Center for Advancing Translational Sciences [NCATS]
NIH Chemical Genomics Center [NCGC]
U.S. Environmental Protection Agency [EPA]
National Institutes of Environmental Health Sciences [NIEHS]
National Toxicology Program [NTP]
Cell-based models are critical for drug discovery. Determining the natural cytotoxic effects resulting from test compounds is an essential research activity. A CellTox Green Cytotoxicity Assay to monitor cytotoxicity in real time of continues cell culture during 40 hours of the compound treatment was used to screen Tox21 10K library compounds in Hek293 cells. CellTox Green Cytotoxicity Assay is a nonlytic, homogeneous, biofluorescent method to measure cytotoxicity in cell culture after experimental manipulation. The assay system uses a proprietary asymmetric cyanine dye that is excluded from viable cells but preferentially stains the dead cell's DNA. […] Viable cells produce no appreciable increases in fluorescence. Therefore, the fluorescence signal produced by the binding interaction with dead cell DNA is proportional to cytotoxicity.
The mixture of Hek293 cell suspension and reagents were dispensed at 600cells/6 ul/well in 1536-well tissue culture treated black solid bottom plates using a Multidrop dispenser. After the assay plates were incubated at a 37 C/5% CO2 incubator for 5 hours, 23 nL of compounds dissolved in DMSO, positive and negative controls was transferred to the assay plate by a pintool work station. The plates were incubated at 37 C for 40 hours. The fluorescence intensity were measured at 0h, 8h, 16h, 24h, 32h and 40h time points using ViewLux plate reader during compound treatment.
Potency means the concentration at half of the fitted maximal effect.

SMILES	Potency	cytotoxicity increase
O=C1OCc2ccccc21	inactive	–
Nc1ccc(Cl)c([N+](=O)[O-])c1	inactive	–
Nc1cc([N+](=O)[O-])cc(Cl)c1O	inactive	–
CC/C=C(\C)C=O	inactive	–
Nc1ccc(Oc2cccc(Oc3ccc(N)cc3)c2)cc1	inactive	–
CC(C)c1ccc2sc3ccccc3c(=O)c2c1	inactive	–
CCN(CC)c1ccc2c(c1)Oc1cc(N(CC)CC)ccc1C21OC(=O)c2ccccc21	19 µM (active)	–
SC1CCCCC1	inactive	–
O=C(O)C[C@H](O)C[C@H](O)/C=C/c1c(C2CC2)nc2ccccc2c1-c1ccc(F)cc1	–	-0.515% [at 15.8 µM] (inactive)
c1ccc(-c2ccc(C(c3ccccc3)n3ccnc3)cc2)cc1 (stereo not given)	inactive	–
Nc1cccnc1N	inactive	–
O=c1cc[nH]cc1	inactive	–
COc1cc2ncnc(Nc3cccc(Cl)c3)c2cc1OC	–	0.0774% [at 15.8 µM] (inactive)
O=C(N[C@H](CO)[C@H](O)c1ccc([N+](=O)[O-])cc1)C(Cl)Cl	inactive	–
CCc1c(C)cc(N)c(CC)c1N	inactive	–
Cc1ccc(S(=O)(=O)C(I)I)cc1	24.5 µM (active)	–
O=C(c1ccccc1)c1ccc(Cl)cc1	inactive	–
CCSCC	inactive	–
CC(C)(C)c1ccc(OC2CCCCC2O)cc1 (stereo not given)	49 µM (active)	–
COCCC(=O)OC	inactive	–

SMILES	Potency	cytotoxicity increase
S=C1NC=NC2N=CNC12 (stereo not given)	inactive	–
Clc1cccc(Cl)n1	inactive	–
Cc1cccc(C)c1C	inactive	–
CC(C)(C)C1=CC(=O)C(C(C)(C)C)=CC1=O	inactive	–
c1ccc(-c2nc3ccccc3[nH]2)cc1	inactive	–
Cc1ccc(C=O)cc1	inactive	–
CN[C@H]1CC[C@@H](c2ccc(Cl)c(Cl)c2)c2ccc(S(N)(=O)=O)cc21	24.5 µM (active)	–
Oc1cccc2c(O)cccc12	inactive	–
[Cl][Eu]([Cl])[Cl]	inactive	–
O=C1c2ccccc2C(=O)c2c(Cl)cccc21	inactive	–
COc1cc(/C=C/C(=O)CC(=O)/C=C/c2ccc(O)c(OC)c2)ccc1O	39.2 µM (active)	–
CCC(O)CO (stereo not given)	inactive	–
CC(C)C(=O)C(C)C	inactive	–
Oc1ccc2c(c1)CCC2	inactive	–
CCOC(=O)[C@H](O)[C@@H](O)C(=O)OCC	inactive	–
Cc1ccc(N=Nc2c(O)ccc3ccccc23)c(C)c1	inactive	–
CCOc1ccc([N+](=O)[O-])cc1	44.3 µM (active)	–
COc1cccc(-c2ccc(/C=C\CN3CCCCCC3)cc2Cl)c1	43.4 µM (active)	–
C=C[Si](C)(C)Cl	–	-7.47% [at 6.97 µM] (inactive)
CC1=CC[C@@H](C(C)(C)O)CC1	inactive	–
